Results reported in PubChem BioAssay AID1159614 (National Center for Advancing Translational Sciences (NCATS), 2016).
Screen size: about 45,000 compounds; about 65 (0.1%) were called active. The sample as a whole holds a higher share of actives than the screen did. Values without a mark were called inactive. Calls come from the whole dose curve; as a rule, active = well fitted activation curve with a large enough effect; inconclusive = small, poorly fitted or top-dose-only effect; inactive = no such curve, though single readings can be large or run the other way.

target: Galactocerebrosidase (Homo sapiens) (UniProt P54803); assay: A Novel Cell-Based Assay to Identify Small Molecules for B -Galactocerebrosidase; settings: 145M-Twi-hGALC-G270D cells (Twitcher mouse brain line with human GALC G270D), HMU-beta-Gal fluorescence, 48 h; series mostly up to 57.5 µM; activation: at the top concentration; note: nearly all actives have a fitted effect of over 65% in size; for activation: 0% is about no effect
From the text: Lysosomal storage diseases (LSDs) are caused by genetic mutations in genes encoding proteins important for normal lysosomal function. Globoid cell leukodystrophy (GLD), mostly known as Krabbe disease, is a prototype of the neurological LSDs caused by deficiency of beta-galactocerebrosidase (GALC). In brain specimens of GLD patients, psychosine levels are substantially elevated. At elevated concentrations, psychosine becomes cytotoxic to neuronal cells, particularly to oligodendrocytes (OLG), neural cells responsible for myelin formation. Therefore, the biochemical disturbances in GLD are manifested by different degrees of brain demyelination resulting in a broad spectrum of neurological manifestations. Most of the FDA-approved therapies are based on enzyme replacement therapeutic (ERT) agents, which treat non-neurological symptoms of Gaucher disease, Fabry disease, few mucopolysaccharidoses and Pompe disease. Unfortunately, in GLD, a primarily neurological LSD, ERT agents, as large molecular weight molecules unable to cross the blood-brain barrier, which makes this an inefficacious therapeutic approach. In GLD, increasing the residual GALC activity just above the critical threshold (~10% of wild type enzymatic activity), the cytotoxic levels of psychosine will be reduced, avoiding the OLGs apoptosis and the subsequent demyelination process. This will translate in disease stabilization and amelioration of GLD patient symptoms.
A cell-based assay in 1,536-well plate format was developed to implement a quantitative high-throughput screening (qHTS) assay using GLD-disease relevant cells to identify small molecules that produce enhancements of the residual enzymatic activity levels of mutants GALC found and prevalent in GLD patients. Compounds that are active may therefore have some therapeutic application for GLD. After the treatment of live cells for a determined period, using a fluorescent GALC specific substrate, the mutant residual GALC activity is measured. This cell-based qTHS assay was used to screen part of the MLPCN library for small molecule able to increase the mutant GALC enzymatic activity. In this assay, increased fluorescent signal corresponds to enhanced levels of mutant GALC residual enzymatic activity. Activation is the desired outcome for this assay.
NIH Chemical Genomics Center [NCGC]
NIH Molecular Libraries Probe Centers Network [MLPCN]
Assay Submitter (PI): Gustavo Maegawa MD,PhD, University of Florida, Gainesville, FL
2)#Two cell lines were established for the assay: 145M-Twi-hGALC-G270D (brain-derived Twitcher cell line stably expressing human GALC-G270D) and 145M-Twi-hGALC-WT (same 145M-Twi stably expressing human GALC wild type). The Twitcher is the murine C57B/6 model for GLD with naturally occurring homozygous nonsense GALC mutation. The 145M-Twi cell line was established at Maegawa lab (Ribbens J et al 2014).
a.#Media: DMEM/F12 (1:1) with 10% fetal bovine-serum (FBS) with penicillin/streptomycin (PS-1X - 100 I.U./mL of penicillin+100 ug/mL of streptomycin).
b.#The 6-Hexadecanoylamino-4-methylumbelliferyl-b-D-galactoside (HMU-B-gal) substrate was prepared as per Wiederschain et al 1992. Using 20-mL borosilicate tubes, 2.20 mg of HMU-b-Gal was added in each tube to prepare substrate-film with a final air-nitrogen stream evaporation to remove all diluent solvents.
c.#The HMUb-Gal substrate buffer consists of 0.2 M Na2HPO4 (sodium phosphate dibasic)/ 0.1 M Citric Acid with the pH adjusted to 5.2 using HCl. Sodium Azide at 0.02% and Sodium Taurocholate (NaTC) at 1 mg/mL were added to this substrate buffer.
d.#The HMU-b-Gal stopping buffer consist of 0.5 M NaHCO3 (sodium bicarbonate) /0.5 M Na2CO3 (sodium carbonate). […] Triton X-100 at 0.25% was added.
4)#Preparation of HMU-b-Gal substrate tubes
Adding 18.6 mL of the HMUb-Gal substrate buffer to each 20-mL tube (2.20 mg of HMU-b-Gal) will reach a concentration of 0.2 mM. Vortex well the tube until the solution is fully homogenized (clear cloudy solution). […]
Potency is the fitted concentration of half-maximal effect.

Chain of Galactocerebrosidase (Homo sapiens) (P54803 whole entry G286D): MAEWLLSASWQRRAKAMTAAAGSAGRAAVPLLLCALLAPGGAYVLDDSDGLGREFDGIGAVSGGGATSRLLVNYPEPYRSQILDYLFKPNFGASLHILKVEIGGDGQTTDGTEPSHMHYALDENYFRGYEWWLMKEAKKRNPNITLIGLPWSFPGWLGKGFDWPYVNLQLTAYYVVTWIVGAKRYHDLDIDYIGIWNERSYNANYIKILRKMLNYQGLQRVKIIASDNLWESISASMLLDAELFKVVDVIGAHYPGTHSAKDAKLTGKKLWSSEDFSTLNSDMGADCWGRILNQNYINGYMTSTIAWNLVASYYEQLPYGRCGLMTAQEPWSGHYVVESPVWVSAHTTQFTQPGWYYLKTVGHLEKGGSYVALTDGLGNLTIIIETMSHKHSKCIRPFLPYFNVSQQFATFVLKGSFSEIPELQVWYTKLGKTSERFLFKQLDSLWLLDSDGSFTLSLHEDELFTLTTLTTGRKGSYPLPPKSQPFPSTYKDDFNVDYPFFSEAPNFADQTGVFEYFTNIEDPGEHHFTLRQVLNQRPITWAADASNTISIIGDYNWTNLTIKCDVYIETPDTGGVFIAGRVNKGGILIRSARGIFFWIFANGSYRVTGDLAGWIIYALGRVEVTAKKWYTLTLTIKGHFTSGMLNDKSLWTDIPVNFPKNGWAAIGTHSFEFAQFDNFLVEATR

Structure (SMILES)	activation	Potency
CCn1cc2nc(SCc3cccc(F)c3)n(CCc3ccccc3)c(=O)c2n1	-27.4%	–
Cc1cccc(OCCSc2nc3ccccc3n2CC(=O)N2CCCCC2)c1C	-30.3%	–
CCOC(=O)c1ccc(NC(=O)CCn2cnnn2)cc1	-12.4%	–
O=C(Nc1ccc(OC(F)(F)F)cc1)C1CCCN(S(=O)(=O)c2ccc(Br)s2)C1 (stereo not drawn)	-10.7%	–
Cc1cccc(NC(=O)Cn2c(=O)n(CCC(C)C)c(=O)c3cccnc32)c1	-14%	–
CCOc1ccc(N(CC)S(=O)(=O)N2CCCC(C(=O)Nc3ccc(C(C)=O)cc3)C2)cc1 (stereo not drawn)	-18%	–
CCc1nc2ccc(C(=O)N3CCN(c4cc(Cl)ccc4C)CC3)cc2nc1CC	-15.1%	–
Cc1cccc(C(=O)Nc2ccc(S(=O)(=O)N3CCCCC3c3cccnc3)cc2)c1 (stereo not drawn)	3.79%	–
Cc1c(C(=O)N2CCCC2)oc2c1-c1nn(CC(=O)NCc3ccc(OC(C)C)cc3)cc1CC2	-10.3%	–
COc1ccc(S(=O)(=O)NCc2cccn2Cc2cccc(C)c2)cc1Cl	-40.9%	–
COc1cc(Cl)c(NC(=O)CC(C)S(=O)(=O)c2cc3c(cc2C)NC(=O)CO3)c(OC)c1 (stereo not drawn)	-5.69%	–
O=C(CSc1nc(Nc2ccc(F)c(F)c2)c2ccccc2n1)c1ccc(Cl)cc1	-5.29%	–
Cc1ccc2nc(COc3cccc(NC(=O)c4ccccc4Cl)c3)cc(=O)n2c1	-12.6%	–
COc1cccc2c1cc1c(=O)n(CC(=O)N3CCN(c4cccc(Cl)c4)CC3)nc(C)n12	-10.9%	–
COc1cc(Cl)c(C)cc1Nc1nnc(-n2nc(C)cc2C)c2ccccc12	-10.6%	–
COc1ccccc1N1CCN(c2ncnc3onc(-c4cccc(Cl)c4)c23)CC1	-9.65%	–
COCCNC(=O)CCCN1C(=O)c2ccccc2Sc2ncccc21	-7.98%	–
CCc1ccc(NC(=O)c2sc3nc4c(cc3c2N)CN(CC)CC4)cc1	-6.64%	–
CCOC(=O)c1cc2c(=O)n3ccccc3nc2n(CC2CCCO2)c1=NC(=O)c1ccccc1Br (stereo not drawn)	-16.4%	–
CCCCN1C(=O)c2[nH]nc(-c3ccccc3O)c2C1c1cccc(OCc2ccccc2)c1 (stereo not drawn)	-9.56%	–
CCCCCn1c(=O)[nH]c2cc(C(=O)NCCN(C)CCCC)ccc2c1=O	-11.4%	–
Cc1ccc(O)c(NC(=O)c2cc(-c3ccc(F)cc3)no2)c1	-4.86%	–
COc1ccc(CC(=O)Nc2nnc3n2CCS3)cc1OC	14.6%	–
Cc1ccc(NC(=O)c2ccc(CN3CC(=O)N4CCCCC4C3=O)cc2)c(Cl)c1 (stereo not drawn)	-34.4%	–
COc1ccc(S(=O)(=O)N2CCN(c3ccc(F)cc3)CC2)cc1-c1noc(C)n1	-17.9%	–

Structure (SMILES)	activation	Potency
CCN(CCCNC(=O)CSc1cc(=O)n(C)c2cc(Cl)ccc12)c1cccc(C)c1	-33%	–
CCOC(=O)c1c(C)n(S(=O)(=O)c2ccc(C)cc2C)c2ccc(NS(=O)(=O)c3ccc(C)cc3C)cc12	-2.18%	–
CCOc1ccc(NC(=O)c2cn(C3CCCCC3)c(=O)c3c2c2ccccc2n3C)cc1	-23.7%	–
COc1cc(NC(=O)c2nn(-c3ccc(C)cc3)c(=O)c3c2c2ccccc2n3C)cc(OC)c1OC	-20.9%	–
COC(=O)c1ccc(NC(=O)CCc2c(C)nc3c(c(C)nn3-c3ccc(C)cc3)c2C)cc1	-11.7%	–
Cc1ccccc1CSc1nc(-c2ccccc2)nc2c1Cc1c(CO)cnc(C)c1O2	-9.17%	–
COC(=O)c1nc(Cl)c(Cl)nc1N	-15.2%	–
Cc1ccc(-n2c(SCC(=O)c3ccccc3)nc3c([nH]c4ccccc43)c2=O)cc1	3.45%	–
Cc1ccc(C)c(NC(=O)C2CCCN(S(=O)(=O)c3cn(C)cn3)C2)c1 (stereo not drawn)	2.62%	–
O=C(CSc1oc(-c2ccco2)nc1S(=O)(=O)c1ccccc1)c1ccc(Cl)cc1	-25.8%	–
COc1ccccc1-c1nnc(SCC(N)=O)o1	-6.59%	–
CCc1ccc(N2C(=O)CN(S(=O)(=O)CC)CC2(C)C(=O)NC2CCCCC2)cc1 (stereo not drawn)	0.64%	–
COc1cccc(-c2cc(C(=O)Nc3ccc(C)cc3)[nH]n2)c1	-17.3%	–
CCc1nnc(SCC(=O)Nc2cc(OC)ccc2OC)nc1CC	-10.7%	–
Brc1ccc2c(c1)NC(c1cccnc1)=NC(c1ccccc1)=N2	-18%	–
O=C(NCc1ccccc1Cl)C1CCN(c2ncnc3c2nc2n3CCCCC2)CC1	-0.25%	–
O=C(CCCCn1c(=O)c2ccccc2n(CC(=O)Nc2cccc(C(F)(F)F)c2)c1=O)NCc1ccc2c(c1)OCO2	-1.08%	–
CCCCOCCOC(=O)c1cccnc1	-11.9%	–
CCc1cc2c(cc3c(=O)n(CC(=O)N4CCN(c5cc(Cl)ccc5C)CC4)nc(CC)n32)s1	-11.4%	–
COc1cccc(C2C(C(=O)Nc3ccc(C)cc3C)=C(C)Nc3c(C(=O)Nc4ccccc4)cnn32)c1 (stereo not drawn)	-4.64%	–
COC(=O)c1cc(NC(=O)CCc2c(C)nc3c4c(C)cc(C)nc4nn3c2C)cc(C(=O)OC)c1	-13.4%	–
CCOc1cc(C(=O)Nc2nnc3n2CCS3)cc(OCC)c1OCC	-19.3%	–
COc1ccc(-c2c(C)c3ccc(O)c(CN4CCCC4)c3oc2=O)cc1OC	–	39.8 µM (active)
O=C(Nc1ccccc1Br)c1cc(CN2CCCC2)on1	8.06%	–
CCOC(=O)c1c(S(=O)(=O)N2CCC(C(=O)NCc3ccccc3OC)CC2)c(C)n(C)c1C	-15.9%	–

Structure (SMILES)	activation	Potency
CCOc1ccc(Nc2nc3c(S(=O)(=O)c4cccc(Cl)c4)nnn3c3ccsc23)cc1	-14.5%	–
CCOC(=O)c1c(C)[nH]c(C)c1S(=O)(=O)NCC(=O)NCc1cccc(C)c1	-12.1%	–
CC(=O)c1ccc(NC(=O)CSc2nc(-c3ccccc3F)nc3c2c(=O)n(C)c(=O)n3C)cc1	-7.96%	–
Nc1ncc(S(=O)(=O)Nc2ccc(OC(F)(F)F)cc2)cn1	-4.92%	–
Cc1ccc(S(=O)(=O)c2c(Nc3cccc(Cl)c3)sc(C(=O)c3ccc4c(c3)OCO4)c2N)cc1	-7.44%	–
COc1cc(C(=O)NCCS(=O)(=O)N2CCN(c3ccccc3)CC2)cc(OC)c1OC	-8.87%	–
CCOc1ccc(-c2cc3c(=O)n(CC(=O)NCc4ccc(OC)cc4)ccn3n2)cc1	-15.5%	–
COc1ccc(S(=O)(=O)c2cn(C)c3cc(N4CCCCC4)c(F)cc3c2=O)cc1	-9.33%	–
COc1cc(CN(CC2CCCO2)C(=O)c2ccccc2F)cc(OC)c1OC (stereo not drawn)	-1.53%	–
CC(C)(C)OC(=O)N1CCC(c2c(C(=O)Nc3ccc4c(c3)OCO4)cnn2-c2ccccc2)CC1	-3.46%	–
O=C(Nc1ccc(S(=O)(=O)N2CCC(c3nc4ccccc4s3)CC2)cc1)c1ccccc1F	-7.74%	–
C=Cc1ccc(Cn2c(C(=O)OC)cc3sc(C)cc32)cc1	-7.18%	–
Cn1nnc2c(N3CCN(c4ccccc4)CC3)ncnc21	-18.9%	–
COc1ccc(-c2cn3c(n2)sc2cc(C(=O)Nc4ccc(F)cc4)ccc23)cc1	0.197%	–
CCc1cnc2c(c1SCC(=O)c1ccccc1)c(=O)n(C)c(=O)n2C	-5.57%	–
O=C(CCS(=O)(=O)c1ccc2c(c1)NC(=O)CO2)Nc1cccc(C(F)(F)F)c1	-4.39%	–
COc1ccc(S(=O)(=O)NCC(c2ccc(N(C)C)cc2)N2CCc3ccccc32)cc1OC (stereo not drawn)	7.29%	–
Cc1ccccc1OCC(=O)Nc1c(C(=O)Nc2ccccc2F)oc2ccccc12	-15.2%	–
O=C(CN1C(=O)c2cccnc2Oc2ccc(Cl)cc21)NCCc1ccccc1	2.45%	–
COc1ccc(C)cc1Nc1nc2ccccc2c2nnc(C)n12	-10.1%	–
CC(=O)Nc1ccc2nc(SCCOc3cc(C)cc(C)c3)sc2c1	-29.8%	–
Cc1ccc(Cl)cc1N1CCN(C(=O)c2cnc3c(-c4ccc(F)cc4)c(C)nn3c2C)CC1	-9.19%	–
COc1ccc(CCNC(=O)c2cc3cccc4c3n2CC(C)S4)c(OC)c1OC (stereo not drawn)	-2.07%	–
COc1cccc(C(=O)NC(=O)Nc2ccc(-c3cc(C(F)(F)F)nn3-c3ccccc3)cc2)c1	1.48%	–
Brc1cccc(-c2nnn3c2nc(NC2CCCCC2)c2ccccc23)c1	-7.7%	–

Structure (SMILES)	activation	Potency
CCCn1c2ccccc2c2cnn(CC(=O)N(C)c3ccccc3CC)c(=O)c21	0.489%	–
Cc1cc(NS(=O)(=O)c2ccc3oc(=O)c4ncn(C)c4c3c2)ccc1Br	-7.99%	–
CCc1nccn1S(=O)(=O)c1cc(Br)ccc1Br	-5.8%	–
CCOc1ccc(CCNC(=O)CN(c2ccc(C)cc2)S(=O)(=O)N(C)C)cc1OCC	-3.15%	–
COc1ccccc1/C=C/c1nc(C#N)c(NC(C)c2ccccc2)o1 (stereo not drawn)	-13.4%	–
COc1cccc(NC(=O)Nc2ccc3c(c2)N(C)C(=O)c2ccccc2S3)c1	-12.1%	–
Fc1ccccc1Oc1ncnc2c1oc1ccccc12	-10.2%	–
CCc1ccc(NC(=O)CCCc2nnc3n(CCCOC)c(=O)c4sccc4n23)cc1	-9.86%	–
CCN(CC)c1ccc(NC(=O)Cn2nc3c(cc2=O)CCCC3)c(C)c1	-1.81%	–
Cc1cccc(CC(=O)N2CC(=O)Nc3ccc(F)cc3C2c2ccccc2)c1 (stereo not drawn)	-6.7%	–
Cc1ccc2cccc(NC(=O)c3ccc(OC(C)C)cc3)c2n1	-11.4%	–
COC(=O)/C=C(/C)N	-6.02%	–
O=C(Nc1ccccc1Cl)N1CCC(CN2CCCC2)CC1	-6.85%	–
COc1ccc(OCCCn2c(C)nc3cc(C)c(C)cc32)cc1	-10.3%	–
Oc1ccc(-c2nc3ccc(Cl)cn3c2Nc2ccc3c(c2)OCO3)cc1	-17%	–
COc1ccc(CNS(=O)(=O)c2ccc(-c3cnc(C4CC4)o3)cc2)cc1	-16.4%	–
CCOCCCn1c(SCC(=O)Nc2ccc(CC)cc2)nc2ccccc2c1=O	-12.9%	–
CCc1cc2c(cc3c(=O)n(CC(=O)NCCc4ccc(OC)c(OC)c4)ncn32)s1	-10.5%	–
Cc1ccc(-n2ncc3c(=O)n(Cc4cccc(C(F)(F)F)c4)cnc32)cc1C	-13.3%	–
COc1cccc(CN2CCc3nc(SCC(=O)Nc4ccccc4)[nH]c(=O)c3C2)c1	-3.87%	–
Cc1ccccc1C(=O)Nc1nnc(S(=O)(=O)N(C)c2ccc(Cl)cc2)s1	6.13%	–
CC(C)(C)C1CCc2c(sc(NC(=O)c3ccccc3F)c2C(=O)N2CCCCC2)C1 (stereo not drawn)	-13.1%	–
Cc1cccc(Cn2c(=O)n(CCC(=O)NCCc3ccc(Cl)cc3)c(=O)c3sccc32)c1	-0.804%	–
